Laboratory results reported in PubChem BioAssay AID720519 (National Center for Advancing Translational Sciences (NCATS), 2013).
Results filed as inconclusive are left out. Active and inactive are the calls of the source. The call rests on the fitted dose curve; in most records, active means well fitted activation curve with a large enough effect; inconclusive means small, poorly fitted or top-dose-only effect; inactive means flat fitted curve, though single readings scatter.

test: qHTS for Inhibitors of Cell Surface uPA Generation: Confirmatory Assay for Cherry-picked Compounds; conditions: cell surface uPA activity generation, qHTS confirmation; series mostly up to 115 µM; inhibition: at the top concentration; further: 0% is about no effect
In short: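 RAW 264.7 cells at 4000/well, incubated overnight, then treated with compounds. After 24 h at 37 C, viability was read by ATPlite luminescence. An increase in signal indicates blocked uPA-dependent LF entry.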

inhibition, inactive:
CCCCn1c(C2CCCCC2)nc2cc3[nH]c(=O)c(C(C)C)nc3cc21 -3.43%, CC(=O)NS(=O)(=O)c1ccc(NC(=O)c2cccc(OCc3c(C)noc3C)c2)cc1 -0.123%, [N-]=[N+]=NC1C[C@H](n2ccc(=O)[nH]c2=O)O[C@@H]1CO (some centres undefined) -2.21%, Cc1cc(COc2ccccc2)oc1C(=O)O -1.25%, N#Cc1cccc(NC(=O)Cn2cnc(S(=O)(=O)N3CCOCC3)c2)c1 -0.879%, CCc1ccccc1N1C(=O)CC(Sc2nccc(C)n2)C1=O (centres undefined) 0.764%, O=[N+]([O-])c1cccc(-c2noc(-c3cccs3)n2)c1 4.61%, Cc1ccc(NC(=O)CC2OC(=O)c3ccccc32)cc1S(=O)(=O)N1CCOCC1 (centres undefined) -0.704%, Cc1[nH]c2ccccc2c1C(=O)C(C)OC(=O)c1ccccc1NCCO (centres undefined) -3.62%, O=S(=O)(NCCc1ccccc1F)c1cccc(S(=O)(=O)N2CCOCC2)c1 -3.02%, C=C(C(=O)O)C1CCC2(C)CCCC(C)(O)C2C1 (centres undefined) -1.14%, O=C(c1ccco1)N1CCN(c2ncccn2)CC1 -1.83%, CCOC(=O)CC(=O)CSc1nc2c(C)c(C)ccc2cc1C 0.709%, CCCCn1c(-c2cccnc2)nc2cc3[nH]c(=O)c(C(C)C)nc3cc21 4.78%, CC(C)CN(C(=O)CN1CCC(C)CC1)c1c(N)n(CC(C)C)c(=O)[nH]c1=O 0.626%, CCC1=NN(C(=O)C(=O)Nc2ccc(OC)cc2)C(O)(C(F)(F)F)C1 (centres undefined) -1.82%, Cc1nc(C(=O)N2CCC(n3nccc3NC(=O)Nc3ccccc3Cl)CC2)cs1 -2.57%, COc1ccc(C(=O)NC(=S)Nc2ccc(NC(=O)c3ccco3)cc2)cc1[N+](=O)[O-] 0.844%, O=C(CCCC(=O)N(c1cccc(F)c1)C(C(=O)NC1CCCC1)c1ccc(O)cc1)Nc1ccccn1 (centres undefined) -2.36%, O=C(Cc1ccc(Cl)cc1)c1c[nH]c(C(=O)NCCCn2ccnc2)c1 1.14%, Cc1ccc(NS(=O)(=O)c2c(C)nc3sccn3c2=O)c(C)c1 -2.66%, O=C(Nc1cccc(NC(=O)c2ccc(F)cc2)c1)c1ccc(F)cc1 0.535%, O=C(NCCCN1CCCC1=O)c1cccc(Oc2ccccc2)c1 -1.6%, CN1CC[C@]23c4ccccc4N[C@H]1[C@]21CCN(C)[C@H]3Nc2ccccc21 12.6%, CCn1c(=O)cc(C(=O)OC)sc1=Nc1ccc(F)c(F)c1 -3.55%, COc1ccc(-c2cc3nc(-c4ccccc4)cc(N4CCCC(O)C4)n3n2)cc1 (centres undefined) 2.53%, CCOc1ccc(Cl)cc1/C=N/NC(=O)c1ccccc1 -0.983%, COCCN(C(=O)c1ccc(OC2CCN(S(=O)(=O)N(C)C)CC2)cc1)C(C)C 0.226%, Cc1ccc(N2C(=O)CC(N3CCN/C3=C3\CC/C(=C\c4ccccc4)C3=O)C2=O)cc1 (centres undefined) -1.31%, O=C(NCCN1CCOCC1)c1ccccc1Cl -2.24%, COc1ccc2[nH]cc(S(=O)(=O)c3ccc(C(C)C)cc3)c(=O)c2c1 0.422%, CC(=O)Oc1ccccc1C(=O)Nc1ccccc1C(=O)N1CCCC1 -1.4%, CC(O)[C@H]1CNC(=O)C(=O)N1CCc1cccc(F)c1 (some centres undefined) 0.53%, COc1ccc(C(C)=O)cc1CSC(=N)N -2.18%, Cc1nc2ccc(Br)cn2c1C(=O)N/N=C\c1ccccc1Cl 0.471%, O=c1ccc(S(=O)(=O)N2CCCC2)c[nH]1 -0.713%, Cc1ccc(C)c(-c2ccc(=O)n(Cc3c(F)cccc3Cl)n2)c1 -3.64%, COC(=O)[C@@]1(Cc2ccc(F)cc2)[C@H]2c3cc(C(=O)N(C)C)n(Cc4c(CO)[nH]cc(C)c4=O)c3C[C@H]2CN1C(=O)c1ccccc1 -0.239%, COc1ccc(NC(=O)/C(N=Nc2cc(S(=O)(=O)Nc3ccc(OC)cc3)ccc2OC)=C(\C)O)cc1 -1.65%
